About 83,000 compounds went through this panel and 20% of them were active in at least one assay; those are over-represented in the sample as a whole.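 Results are percent growth after 48 hours of single-concentration exposure. 100 means growth as in untreated cells, lower positive values show inhibition; negative values down to -100 show cell death.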 Values without a mark were called inactive. Calls of active or inactive are those of the source. How the source made its calls: active means growth percent below 10; inactive means the rest.
Tested on: A549/ATCC NSCLC
Test: NCI-60 one-dose screen, 48 h (100 = growth as untreated, 0 = no growth, -100 = all killed)
Settings: 10 µM unless noted

Row | Compound | growth
1 | COc1ccc(N=C2CSc3nnc(-c4cc(F)c(Cl)cc4Cl)n3N2)cc1 | -21.1% (active)
2 | Nc1c(C(=O)Nc2cccc(Cl)c2)sc2nc3c(cc12)C(=O)CCC3 | 28.2%
3 | COc1ccc(CNc2c3ccccc3nc3ccc(OC)cc23)cc1 | 14.6%
4 | CCOC(=O)c1cc(C(=O)OCC)c(C)nc1C | 101%
5 | NC(=O)N/N=C\c1ccc([N+](=O)[O-])o1 | 97.1%
6 | Cc1ccc(NC(=O)c2sc3nc4c(cc3c2N)C(=O)CCC4)cc1Cl | 101%
7 | COc1ccc(-n2c(COc3ccc(F)cc3)n[nH]c2=S)cc1 | 131%
8 | COc1ccccc1-[n+]1cc(-c2ccc(-c3ccccc3)cc2)n2c1CCCCC2 | 10.3%
9 | Nc1cc(C(=O)O)cc(C(=O)O)c1 | 108%
10 | CN(C)c1nc(-c2cccs2)n2nc(-c3ccco3)cc2n1 | 101%
11 | O=C(Nc1cccc(-n2ccc3c(NC(=O)c4ccccc4)nccc32)c1)c1ccc(N2CCOCC2)c(C(F)(F)F)c1 | 8.39% (active)
12 | CNC(=O)c1c(NC(=O)c2ccc(C(C)C)cc2)sc2c1CCC(=O)C2 | 15.9%
13 | CC(CN1CCN(CC(C)Nc2ccnc3cc(Cl)ccc23)CC1)Nc1ccnc2cc(Cl)ccc12 (stereo unspecified) | 15.7%
14 | Cc1c2c(cc3c1[nH]c1ccccc13)C=NCC2 | 91.5%
15 | CC(C)c1ccc2c(c1)CCC1C2CCCC1(C)NCc1ccccc1 (stereo unspecified) | 83.7%
16 | CC1(C)OC2OC3C(CN)OC(c4ccccc4)OC3C2O1 (stereo unspecified) | 107%

Source: PubChem BioAssay (NCI)
